Screening data (PubChem)
SARS PLpro yeast: inhibitors of SARS-CoV papain-like protease in yeast | S. cerevisiae expressing SARS-CoV PLpro, growth rescue | Potency, µM (titrated, usually from 32.9 µM), for the others: at the top dose activity, positive = growth rescue, most hits filed as activators | 0.19% of 330,000 active | AID 485353; calls by dose curve; further: potency means the concentration at half of the fitted maximal effect; 0% is about no effect; nearly all actives have a fitted effect of over 55% in size
Pf growth 48h: P. falciparum growth inhibition at 48 hours (one generation) | P. falciparum luciferase growth in erythrocytes, 48 h | Potency, µM (doses to about 28.7 µM), for inactives: at the top dose activity change, negative = inhibition, most hits filed as inhibitors | 5.9% of 310,000 active; further: potency means the concentration at half of the fitted maximal effect; on the % scale 0 is the no-effect control and ±100 the full control effect
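Compounds are pin-transferred into medium, infected erythrocytes (2% hematocrit, 0.1% parasitemia final) are added, and plates sit one parasite generation at 37 C in 5% CO2. Detection reagent is then added and luminescence measured.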
HCMV antiviral: human cytomegalovirus inhibition | 4.5% of 410,000 active | HFF cells, HCMV-luciferase reporter, 72 h; active compounds read low | AID 1259415 | activity change, negative = inhibition, % at 57.5 µM; in the data active means activity change below about -60%; inconclusive means no clear call, values can overlap the other calls; inactive means above about -39%; further: on the % scale 0 is the no-effect control and ±100 the full control effect
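Steps: HFFs plated, 16 h 37C; compounds added; HCMV-luciferase added to MOI 1 PFU/cell; 72 h 37C; OneGlo reagent, 5 min room temperature; luminescence read, normalized to controls.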
HCV inh: HCV inhibition; Huh7.5.1 HCVcc-Cre infection, luciferase reporter, 44 h; Potency, µM (series often up to 41.8 µM), inactives show at the highest dose activity change, negative = inhibition, hits mostly inhibitors; 3.4% of 340,000 active; AID 651820; further: potency means the concentration at half of the fitted maximal effect; on the % scale 0 is the no-effect control and ±100 the full control effect
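Infectious HCVcc-Cre (~0.5 moi) was added to cells just after compound, with cells seeded 4 h earlier at 1,000 per well. Luciferase activity after 44 h culture reported infection; substrate was incubated 15 min at room temperature before reading.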
Pf growth 96h: inhibits malaria parasite growth, 96 h; P. falciparum luciferase reporter growth, 96 h; 6.9% of 320,000 active; Potency, µM (top dose mostly 28.7 µM), for inactives: at the highest dose activity change, negative = inhibition, most hits filed as inhibitors; further: potency means the concentration at half of the fitted maximal effect; on the % scale 0 is the no-effect control and ±100 the full control effect
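Readout is luminescence from an integrated firefly luciferase in P. falciparum. Red cells, 2% hematocrit and 0.05% parasitemia final, were cultured with compound through two parasite generations (96 hours) at 37 C, 5% CO2.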
Sm TGR inh: S. mansoni TGR enzyme inhibition; Q962Y6; purified TGR, DTNB reduction, TNB absorbance 405 nm; Potency, µM (titrated, usually from 114 µM), for inactives: at the top dose activity change, negative = inhibition, hits mostly inhibitors; 3% of 360,000 active; further: potency means the concentration at half of the fitted maximal effect; on the % scale 0 is the no-effect control and ±100 the full control effect; nearly all actives have a fitted effect of over 60% in size
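TGR 20 nM + NADPH 100 uM (dispensed conc.), cpd preinc 15 min RT; start with NADPH (500 uM addition) then DTNB (15 mM addition). Kinetic TNB absorbance, 405 nm filter. Four-parameter Hill fit across titration.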
Active calls of the source: *; ? = inconclusive; / = no result given; [ ] = another dose, or the depositor's remark. Only some compounds are listed: those with a hit (about 15% of all), similar ones and a draw of the others. Unless noted, the call rests on the fitted dose curve; in most records, active means well fitted curve in the direction sought with a large enough effect; inconclusive means small, poorly fitted or top-dose-only effect, or another doubt; inactive means no such curve, though single readings can be large; an effect the other way counts as inactive or inconclusive.

SMILES	SARS PLpro yeast	Pf growth 48h	HCMV antiviral	HCV inh	Pf growth 96h	Sm TGR inh
Cc1ccc(/C=C2\SC(=S)N(CCCC(=O)N3CCOCC3)C2=O)cc1	8%	13µM*	?	2%	-21%	0%
CCOC(=O)C1CCCN(C(=O)c2ccc(NS(=O)(=O)c3ccc4[nH]c(=O)[nH]c4c3)cc2)C1 (stereo not given)	-2%	?	-13	11%	5.9µM*	0%
Cc1c(CN(C)C)c2c(n1C)C(=O)c1ccc(Br)cc1-2	-3%	?	-35	?	12µM*	?
O=C(NCSc1ccncn1)c1ccccc1	-11%	?	15	23%	30%	28µM*
COc1ccc(Oc2ccc(S(=O)(=O)N3CCCCC3)cc2S(=O)(=O)N2CCCCC2)cc1	1%	10µM*	-37	?	?	-4%
CCOc1ccc(C2CC(=O)Nc3c2c(=O)[nH]c2ncnn32)cc1 (stereo not given)	/	/	13	/	/	-1%
COc1ccccc1OCC(=O)Nc1nc2c(s1)CCCC2	-5%	23%	-67*	-5%	1%	-7%
Nc1nc(Nc2ccccc2)nc(NC2CCCCC2)c1[N+](=O)[O-]	-8%	?	-79*	10µM*	13µM*	6%
CCOc1ccc2oc(C(=O)NCC(c3ccco3)N(C)C)c(C)c2c1 (stereo not given)	3%	0%	-5	?	?	3%
Oc1ccc(/C=N/NC(=S)Nc2cccnc2)cc1O	4%	37%	82	-3%	9%	-17%
CCSc1nc(N2CCOCC2)c2c(c1C#N)CC(C)(C)N(C)C2	-1%	/	46	-4%	5.2µM*	-21%
O=C(c1ccccc1NS(=O)(=O)c1ccc(F)cc1F)N1CCCCC1	-10%	/	0	2%	/	/
O=S(=O)(Nc1nc2cc3c(cc2nc1Cl)OCCO3)c1ccccc1	3%	15µM*	62	-11%	16%	-20%
CCN(CC)C(=O)CCn1nc(-c2ccc(C)cc2)c2ccccc2c1=O	0%	7.4µM*	/	-3%	-2%	-7%
O=C(Nc1nc(-c2ccccn2)cs1)c1cccc(S(=O)(=O)N2CCOCC2)c1	-1%	1µM*	0	3.5µM*	?	?
O=[N+]([O-])c1ccc2c(c1)-c1ccccc1C2=NO	/	/	-70*	?	/	/
COc1ccc(OC)c(S(=O)(=O)Nc2cc3c(cc2N2CCCC2)n(C)c(=O)c(=O)n3C)c1	0%	?	4	-8%	-23%	32µM*
Cc1ccn2c(Nc3ccc4c(c3)OCO4)c(-c3ccc(O)cc3)nc2c1	0%	?	33	-15%	12µM*	?
O=C(CNc1ccc(F)cc1)N/N=C/c1c(O)ccc2ccccc12	11%	/	-97*	?	23%	?
CN(C)S(=O)(=O)Oc1ccc(C(=O)Nc2cccc(C(F)(F)F)c2)cc1	3%	?	-76*	11µM*	1.7µM*	?
COc1ccc(N2CC(NC(=O)C(=O)c3c[nH]c4ccccc34)CC2=O)cc1 (stereo not given)	/	/	44	/	/	0%
Cc1ccc(S(=O)(=O)c2c(N)n(-c3ccccc3)c3nc4ccccc4nc23)cc1	11%	?	-18	?	?	-2%
O=S1(=O)c2ccc(Br)cc2N2CCC[C@@H]2CN1Cc1ccccc1	-18%	/	-30	?	/	/
CCCCN(C)C(=O)c1sc(=O)n(Cc2ccccc2F)c1C	/	/	-27	/	/	/
COc1ccc2c(c1OC)CN(C)CCc1cc3c(cc1C(=O)C2)OCO3	0%	?	2	-3%	-11%	8%[57.1 µM]
SMILES	SARS PLpro yeast	Pf growth 48h	HCMV antiviral	HCV inh	Pf growth 96h	Sm TGR inh
CC(=O)Oc1ccc2ccc3ccc(C(C)=O)cc3c2c1	/	/	3	13µM*	/	/
Cc1cc(=O)oc2c(CN3CCN(C)CC3)c(O)c(Cl)cc12	?	9%	-102*	?	13%	50µM*
O=C(NCc1cccs1)O[C@H]1CC[C@@]23CCCN2C(=O)CCC[C@H]3[C@H]1Cc1ccccc1	/	/	-14	/	/	/
CC(=O)c1c(C)[nH]c(C(=O)OCc2ccc(Br)cc2)c1C	-9%	34%	-40	4.5µM*	46%	5%
O=C(NCc1nc2ccccc2[nH]1)C1=C[C@@H](C2CCCCC2)C[C@@H](OCc2ccc(CO)cc2)O1	1%	?	?	?	?	-12%
Cc1ccc(F)c(C2C3C=CCC(c4cccc(-c5ccc(N(C)C)cc5)c4)C3C(=O)N2Cc2ccccc2)c1 (stereo not given)	-2%	2.9µM*	-23	4%	2.9µM*	0%
Nc1ccc(Br)c2c1C(=O)c1ccccc1C2=O	-9%	?	/	10µM*	52%	13µM*
COC(=O)C1=C(NC(=O)c2cccc(OC)c2)CCS1	8%	20%	80	-14%	4.1µM*	-22%
CCOc1ccc(NC(=O)[C@@H](NC(=O)c2ccccc2Br)C(C)C)cc1	8%	/	26	-7%	15µM*	1%
Fc1cccc(C[n+]2csc3ccccc32)c1	-29%	?	-7	-13%	50%	-32%
Cc1ccccc1NC(=S)Nc1cccc2cnccc12	-20%	5.2µM*	-65*	-11%	9.3µM*	?
Oc1ccc2ccccc2c1C1Nc2cccc3cccc(c23)N1	-40%	?	18	-4%	/	-35%
CC12Cc3ccc4ccccc4c3C=C1C[N+](C)(C)C2 (stereo not given)	-1%	/	?	0%	1.7µM*	-3%
CCCN1Cc2cccc(C(=O)Nc3ccc(OC)cc3OC)c2C1=O	/	/	-21	/	/	15%
Cc1ccc(S(=O)(=O)Cc2cc(F)c([N+](=O)[O-])cc2[N+](=O)[O-])cc1	-65%	?	/	?	?	1.8µM*
O=C(NCc1ccccc1)c1cc(C2CCCN(S(=O)(=O)c3cccs3)C2)on1 (stereo not given)	/	/	-34	/	/	/
Cc1cc(C)cc(-n2ccn(CC(=O)Nc3ccccc3F)c(=O)c2=O)c1	/	/	-30	/	/	-12%
CC(=O)c1cccc(NC(=O)CCS(=O)(=O)c2ccc3c(c2)n(C)c(=O)c(=O)n3C)c1	/	/	28	/	/	?
CC(=O)N(Cc1ccc(F)cc1)c1cccc(C)c1C	14%	-8%	?	23%	0%	/
